The results in this text go back to PubChem BioAssay (NCATS).

SMILES strings stand for the structures. Inconclusive results are not listed. Calls of active or inactive are those of the source. Unless noted, no rule for the calls is given here.

Experiment [1] is described as follows: qHTS profiling for inhibitors of Plasmodium falciparum (3D7) proliferation (AID 743322).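 Also: infected erythrocytes exposed to compound for 72 h before lysis; 100% = DMSO vehicle wells and 0% = 0.29 µM artemisinin.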 The note with it: P. falciparum 3D7 proliferation; at 28.7 µM (top of the series) unless noted. The method in brief: (§1)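 Erythrocytes infected with P. falciparum (0.3% parasitemia, 2.5% hematocrit) incubated with compounds 72 h at 37 C, 5% CO2. Lysis with saponin/Triton buffer containing SYBR Green I, overnight at room temperature in the dark; DNA fluorescence (485/535 nm) normalised to 0.29 uM artemisinin and DMSO.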
On the technique in general: qHTS replaces the single test concentration by a dilution series.

Experiment [2] can be described thus: qHTS profiling for inhibitors of Plasmodium falciparum (DD2) proliferation (AID 743323). The note with it: lower = more inhibition; at 28.7 µM (top of the series) unless noted. The essentials:
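P. falciparum Dd2-infected erythrocytes (0.3% parasitemia, 2.5% hematocrit) exposed 72 h at 37 C, 5% CO2. Lysis with SYBR Green, overnight at room temperature, fluorescence 485/535 nm; normalized to 0.29 uM artemisinin and DMSO.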

Experiment [3] is described as follows: qHTS profiling for inhibitors of Plasmodium falciparum (HB3) proliferation (AID 743324; active = well fitted curve in the direction sought with a large enough effect; an effect the other way counts as inactive or inconclusive;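 also: 100% = DMSO vehicle wells and 0% = artemisinin-treated control wells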). The note with it: Plasmodium falciparum HB3 blood-stage proliferation; at 28.7 µM (top of the series) unless noted. The essentials:
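P. falciparum HB3 grown in erythrocytes (0.3% parasitemia, 2.5% hematocrit final) with compound for 72 h at 37 C, 5% CO2. Parasite DNA detected by SYBR Green after saponin/triton lysis overnight; normalized to 0.29 uM artemisinin and DMSO.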

Experiment [4] can be described thus: qHTS profiling of the MIPE4 collection as inhibitors of Plasmodium falciparum (3D7) proliferation (AID 743344).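 Also: scaled between DMSO vehicle wells and 0.29 µM artemisinin as full inhibition.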 The note with it: P. falciparum 3D7 in erythrocytes, SYBR Green DNA fluorescence, 72 h; at 28.5 µM (top of the series) unless noted. The method in brief: as §1
Experiment [5] is described as follows: qHTS profiling of the MIPE4 collection as inhibitors of Plasmodium falciparum (DD2) proliferation (AID 743345). The note with it: P. falciparum Dd2 in erythrocytes, SYBR Green DNA, 72 h; at 28.5 µM (top of the series) unless noted. The essentials: as §1
The nature of experiment [6]: qHTS profiling of the MIPE4 collection as inhibitors of Plasmodium falciparum (DD2) proliferation (Rep 2) (AID 743346). The note with it: P. falciparum Dd2 in erythrocytes, SYBR Green DNA, 72 h; at 28.5 µM (top of the series) unless noted. The essentials:
as §1

The nature of experiment [7]: qHTS profiling of the MIPE4 collection as inhibitors of Plasmodium falciparum (HB3) proliferation (AID 743347).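 Also: plate controls were DMSO vehicle wells for no effect and artemisinin wells for full effect.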 The note with it: P. falciparum HB3 in erythrocytes, SYBR Green DNA, 72 h; at 28.5 µM (top of the series) unless noted. The method in brief:
as §1

The nature of experiment [8]: High-throughput drug toxicity screening in the BPDCN cell line Gen2.2 (AID 1224824).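 Also: cells exposed to compounds for 48 h before reading.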 The note with it: Gen2.2 BPDCN cells; at 45.8 µM (top of the series) unless noted. The method in brief: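 Seed 500 exponentially growing Gen2.2 cells/well; add compounds by pin tool; incubate 48 h, 37 °C, 5% CO2; add CellTiter-Glo, 15 min RT; read luminescence. % activity vs DMSO (100%) and bortezomib (0%).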

A short description of experiment [9]: High-throughput drug toxicity screening in the BPDCN cell line Cal-1 (AID 1224825). The note with it: Cal-1 BPDCN cell viability, qHTS; at 45.8 µM (top of the series) unless noted. The essentials:
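500 Cal-1 cells/well, RPMI + glutamine + 10% FBS (phenol red-free); cpd added by pin tool; 48 h, 37C, 5% CO2; CTG 15 min RT, lumi read. Normalised: DMSO 100%, bortezomib 9.2 uM 0%.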

A short description of experiment [10]: qHTS assay for measurement of the activity of small molecule inhibitors on Zika virus induced Caspase-3 activity in human iPSC derived neural progenitor cells (hNPCs) (AID 1224857; active = well fitted curve in the direction sought with a large enough effect; an effect the other way counts as inactive or inconclusive; also: % of control where 0% means no effect; nearly all actives have a fitted effect of over 65% in size). The method in brief: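 After overnight (16–20 h) culture at 350 cells/well, hNPCs get compound, then ZIKV 2 FFU/cell one hour later. Six hours on, Caspase-Glo 3/7 is added and luminescence measured.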

Experiment [11] is described as follows: qHTS assay for measurement of the activity of small molecule inhibitors on Zika virus induced Caspase-3 activity in human astrocytoma cells (AID 1224859; active = well fitted curve in the direction sought with a large enough effect; an effect the other way counts as inactive or inconclusive;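 also: plate controls were ZIKV-infected untreated cells for no effect and uninfected cells for full effect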). The method in brief:
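Inhibition of Zika-induced caspase-3/7 activity: SNB-19 cells, 1 h compound pretreatment, ZIKV 2 FFU/cell for 6 h at 37 C, Caspase-Glo luminescence read-out.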

Experiment [12] can be described thus: qHTS Screen of the MIPE 4.0 Collection Against Ewings Sarcoma (TC71) (AID 1259253; active = well fitted curve in the direction sought with a large enough effect; an effect the other way counts as inactive or inconclusive; also: potency is read from the fitted curve at half-maximal effect; nearly all actives have a fitted effect of over 40% in size). The method in brief:
(§2)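 CellTiter-Glo luminescence after 48 h compound exposure (titration) gave viability; percent activity used DMSO-treated cells as no inhibition and medium-only wells as full inhibition. Cells grown in RPMI/5% FBS, dosed 4 h post-seeding.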

Experiment [13] in a line: qHTS Screen of the MIPE 4.0 Collection Against Ewings Sarcoma (EW8) (AID 1259255; active = well fitted curve in the direction sought with a large enough effect; an effect the other way counts as inactive or inconclusive; also: nearly all actives have a fitted effect of over 35% in size; also: potency is read from the fitted curve at half-maximal effect;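 as to viability: 100% = DMSO-treated cells and 0% = medium-only wells without cells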). The essentials:
as §2

The nature of experiment [14]: qHTS Screen of the MIPE 4.0 Collection Against Ewings Sarcoma (TC32) (AID 1259256; active = well fitted curve in the direction sought with a large enough effect; an effect the other way counts as inactive or inconclusive; also: potency is read from the fitted curve at half-maximal effect; nearly all actives have a fitted effect of over 45% in size). The method in brief:
as §2

The nature of experiment [15]: Identifying Small Molecule Inhibitors of Pancreatic Cancer Stem Cells (A2780, Spheroid) (AID 1259357; active = well fitted curve in the direction sought with a large enough effect; an effect the other way counts as inactive or inconclusive; also: potency is read from the fitted curve at half-maximal effect;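 also: spheroids pre-formed over 14 days in stem cell medium on hydrogel; compound exposure lasted 48 h before the ATP luminescence read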). The note with it: Potency: A2780 spheroid viability. The method in brief: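 Spheroids grown 14 days in stem cell media on nonadherent hydrogel before screening; cells attached 4 h, then compound exposure 48 h at 37C, 5% CO2. CellTiter-Glo luminescence normalized to DMSO (no inhibition) and no-cell wells (full inhibition).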

Take `C/C(=C\C(=O)Nc1ccccc1C(=O)O)c1ccc2ccccc2c1`: the remaining parasite growth % (stronger effect = lower value) in experiment [1] came out at 32.7%. In experiment [2], the activity, percent of control is 101%. For the same molecule, in experiment [3], the remaining proliferation (% of control), lower = more inhibition is 114%.

Take `COc1ccc(-c2ccc3c(N4CCOC[C@H]4C)nc(N4CCOC[C@H]4C)nc3n2)cc1CO`: in experiment [1], the remaining parasite growth % (stronger effect = lower value) turned out to be 15.5%. Besides, the activity, percent of control in [2] worked out at 19.8%. In addition, the remaining proliferation (% of control), lower = more inhibition in experiment [3] stood at 10.7%. The molecule further yielded a parasite growth, % of DMSO control in [4] of 6.01%. This molecule also returned a parasite growth remaining, % of DMSO control (lower = more inhibition) in experiment [5] of 9.32%. The molecule also displayed a parasite growth, % of control (lower = inhibition) in [6] of 13.1%. In experiment [7], this molecule came in with a growth, % of control of 7.68%. The cell viability, % of control (lower = more cytotoxic) in [8] stood at 11.3%. The molecule also showed a viability (% of control) in [9] of 22%. Moreover, the Potency entry in experiment [10] and in [11] was “inactive” each time. In addition, the Potency is 33.2 nM (active) in [12], 26.4 nM (active) in experiment [13], 26.4 nM (active) in [14] and 18.7 nM (active) in [15].

Consider `COCCNCCCn1c(C(=O)CF)c(-c2ccc(C)cc2)c2c(N)ncnc21`, for which the remaining parasite growth % (stronger effect = lower value) in [1] was determined as 72.8%. Also, the activity, percent of control in [2] was found to be 77.9%. Further, in experiment [3], the remaining proliferation (% of control), lower = more inhibition came out at 35%. In [4], the parasite growth, % of DMSO control is 39%. The parasite growth remaining, % of DMSO control (lower = more inhibition) in experiment [5] turned out to be 85.3%. In experiment [6], this molecule had a parasite growth, % of control (lower = inhibition) of 36.5%. Also, the growth, % of control in experiment [7] worked out at 32.4%. Further, in experiment [8], the cell viability, % of control (lower = more cytotoxic) amounted to 77.9%. For the same molecule, the viability (% of control) in experiment [9] came out at 85.7%. For the same molecule, the Potency entry in experiment [10], in experiment [11], in [13] and in experiment [15] was “inactive” each time. Further, the Potency in [12] is 16600 nM (active).

Take `CN[C@@H](C)C(=O)N[C@H]1CCCC[C@H]2CC[C@@H](C(=O)N[C@@H](c3ccccc3)c3cn(CCCCc4ccc(CCCCn5cc([C@@H](NC(=O)[C@@H]6CC[C@@H]7CCCC[C@H](NC(=O)[C@H](C)NC)C(=O)N76)c6ccccc6)nn5)cc4)nn3)N2C1=O`: in [1], the remaining parasite growth % (stronger effect = lower value) was -0.81%. In [2], the activity, percent of control was determined as 0.253%. For the same molecule, in experiment [3], the remaining proliferation (% of control), lower = more inhibition was -1.02%. The molecule also had a parasite growth, % of DMSO control in [4] of 5.44%. This molecule also came in with a parasite growth remaining, % of DMSO control (lower = more inhibition) in experiment [5] of 8.15%. The parasite growth, % of control (lower = inhibition) in [6] was 9.02%. The molecule also had a cell viability, % of control (lower = more cytotoxic) in experiment [8] of 28%. Besides, the viability (% of control) in [9] stood at 1.94%. Besides, the Potency entry in experiment [10], in experiment [11] and in experiment [15] was “inactive” throughout. In addition, the Potency was 26400 nM (active) in [13] and 18700 nM (active) in experiment [14].
